Test results: PubChem BioAssay (NCI)
About 79,000 compounds went through this panel and 15% of them were active in at least one assay; those are over-represented in the sample as a whole. The source made the active and inactive calls. No stated cut-off is given here; in the data, active means growth inhibition above about 70%; inactive means the rest.

Experiment: NCI Yeast Anticancer Drug Screen. Data for the sgs1 strain (AID 173);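 further: 0% = growth of vehicle-only control cultures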
Settings: S. cerevisiae sgs1 mutant, hits give high values
Description: Growth inhibition of yeast strains with defined genetic alterations is measured as a screen for potential anti-cancer activity. Selected strains with alterations in DNA damage repair or cell cycle control were exposed to compounds and growth inhibition was measured relative to vehicle treated controls. The strain used in this assay is sgs1

Compound	growth inhibition (at 1.2 µM)	growth inhibition (at 3.7 µM)	growth inhibition (at 11.0 µM)	growth inhibition (at 33.0 µM)	growth inhibition (at 100.0 µM)
CC(C)=CC(=O)O[C@@H]1CC(C)(C)CC2C3=CCC4[C@]56CC[C@](O)(OC5)C(C)(C)C6CC[C@@]4(C)C3(C)CC[C@]21C(=O)O (stereo not given in full)	-3% (inactive)	46% (inactive)	83% (active)	95% (active)	95% (active)
COc1ccc(/C=C/C(=O)C(C)(C)Br)cc1	69% (inactive)	87% (active)	91% (active)	92% (active)	95% (active)
CN1c2ccc(Cl)cc2C(=O)NC1c1ccc([N+](=O)[O-])s1 (stereo not given)	-4% (inactive)	13% (inactive)	58% (inactive)	95% (active)	96% (active)
CC(/C=C/c1ccc2c(c1)OCO2)[N+](=O)[O-] (stereo not given)	30% (inactive)	82% (active)	99% (active)	99% (active)	99% (active)
O=C1c2ccccc2C(=O)c2c(NC3CCCCC3)ccc(Nc3ccc(S(=O)(=O)O)cc3)c21	-1% (inactive)	-2% (inactive)	23% (inactive)	79% (active)	72% (active)
CC(C)C1=CCC2C(=C1)CCC1C(C)(C(=O)O)CCCC21C (stereo not given) (tested in a mixture with another compound)	18% (inactive)	24% (inactive)	23% (inactive)	43% (inactive)	96% (active)
CC(=O)OCc1ccc(O)c(C=O)c1	-11% (inactive)	-5% (inactive)	10% (inactive)	34% (inactive)	63% (inactive)
c1ccc(-c2nc3cccnc3s2)cc1	-2% (inactive)	-3% (inactive)	-2% (inactive)	-3% (inactive)	-9% (inactive)
